# Test results reported in ChEMBL document CHEMBL5598561, “ASAP - In vitro binding kinetics” (2024).
# Biological target: Nonstructural protein 3 (Zika virus) (UniProt A0A024AXB9)
# Details: PRVABC59, Concentration 10.0 uM
# Sequence of Nonstructural protein 3 (Zika virus) (A0A024AXB9 as listed by the source): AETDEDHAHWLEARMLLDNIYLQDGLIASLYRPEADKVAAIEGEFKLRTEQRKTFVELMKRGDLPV
compound,measurement,setting,value
CNC(=O)[C@H](Nc1ccc2c(c1)CNC2)c1cccc2[nH]ncc12,pKD,"Immobilization level 3900.0 pg/mm2, Rmax 32.0 pg/mm2, ka 221759.296 M-1s-1, kd 2.211 1/s",5
same,pKD,"Immobilization level 4900.0 pg/mm2, Rmax 43.0 pg/mm2, ka 260065.267 M-1s-1, kd 2.378 1/s",5.04
same,pKD,"Immobilization level 5500.0 pg/mm2, Rmax 48.0 pg/mm2, ka 212060.721 M-1s-1, kd 2.045 1/s",5.02
same,pKD,"Immobilization level 10000.0 pg/mm2, Rmax 60.0 pg/mm2, ka 93401.957 M-1s-1, kd 2.887 1/s",4.51
same,pKD,"Immobilization level 12000.0 pg/mm2, Rmax 22.0 pg/mm2, ka 158759.097 M-1s-1, kd 1.348 1/s",5.07
same,pKD,"Immobilization level 13000.0 pg/mm2, Rmax 39.0 pg/mm2, ka 126882.155 M-1s-1, kd 1.56 1/s",4.91
NCCc1ccc(NC(=O)c2cc(Cl)cc3[nH]ncc23)cc1,pKD,"Immobilization level 10000.0 pg/mm2, Rmax 37.0 pg/mm2, ka 181570.157 M-1s-1, kd 4.215 1/s",4.63
same,pKD,"Immobilization level 12000.0 pg/mm2, Rmax 45.0 pg/mm2, ka 212645.467 M-1s-1, kd 3.181 1/s",4.83
same,pKD,"Immobilization level 13000.0 pg/mm2, Rmax 31.0 pg/mm2, ka 239123.399 M-1s-1, kd 3.643 1/s",4.82
CNCc1cccc(NC(=O)c2cc(Cl)cc3[nH]ncc23)c1,pKD,"Immobilization level 3900.0 pg/mm2, Rmax 52.0 pg/mm2, ka 146599.437 M-1s-1, kd 4.892 1/s",4.48
same,pKD,"Immobilization level 4900.0 pg/mm2, Rmax 92.0 pg/mm2, ka 51361.571 M-1s-1, kd 2.243 1/s",4.36
same,pKD,"Immobilization level 5500.0 pg/mm2, Rmax 53.0 pg/mm2, ka 187092.368 M-1s-1, kd 3.041 1/s",4.79
same,pKD,"Immobilization level 12000.0 pg/mm2, Rmax 56.0 pg/mm2, ka 231928.789 M-1s-1, kd 3.617 1/s",4.81
O=C1NCc2c1cccc2C(=O)Nc1ccc2c(c1)CNC2,pKD,"Immobilization level 3900.0 pg/mm2, Rmax 18.0 pg/mm2, ka 393715.885 M-1s-1, kd 4.071 1/s",4.99
same,pKD,"Immobilization level 4900.0 pg/mm2, Rmax 15.0 pg/mm2, ka 235814.335 M-1s-1, kd 2.807 1/s",4.92
same,pKD,"Immobilization level 5500.0 pg/mm2, Rmax 18.0 pg/mm2, ka 357121.96 M-1s-1, kd 4.231 1/s",4.93
same,pKD,"Immobilization level 12000.0 pg/mm2, ka 172299.161 M-1s-1, kd 1.476 1/s",5.07
same,pKD,"Immobilization level 13000.0 pg/mm2, Rmax 19.0 pg/mm2, ka 18937.32 M-1s-1, kd 1.323 1/s",4.16
Cn1cc2cc(Cl)cc(C(=O)Nc3ccc4c(c3)CNC4)c2n1,pKD,"Immobilization level 10000.0 pg/mm2, Rmax 16.0 pg/mm2, ka 983801.201 M-1s-1, kd 0.863 1/s",6.06
same,pKD,"Immobilization level 12000.0 pg/mm2, Rmax 34.0 pg/mm2, ka 627028.403 M-1s-1, kd 0.493 1/s",6.1
same,pKD,"Immobilization level 13000.0 pg/mm2, Rmax 25.0 pg/mm2, ka 951140.583 M-1s-1, kd 0.688 1/s",6.14
Cc1ncc(Br)cc1C(=O)Nc1ccc2c(c1)CNC2,pKD,"Immobilization level 3900.0 pg/mm2, Rmax 35.0 pg/mm2, ka 305396.759 M-1s-1, kd 1.511 1/s",5.3
same,pKD,"Immobilization level 4900.0 pg/mm2, Rmax 50.0 pg/mm2, ka 284203.309 M-1s-1, kd 1.434 1/s",5.3
same,pKD,"Immobilization level 5500.0 pg/mm2, Rmax 66.0 pg/mm2, ka 223031.106 M-1s-1, kd 1.457 1/s",5.18
same,pKD,"Immobilization level 12000.0 pg/mm2, Rmax 11.0 pg/mm2, ka 147874.405 M-1s-1, kd 1.474 1/s",5
same,pKD,"Immobilization level 13000.0 pg/mm2, ka 192202.373 M-1s-1, kd 1.118 1/s",5.24
N[C@H]1Cc2ccc(NC(=O)c3cc(Cl)cc4[nH]ncc34)cc2C1,pKD,"Immobilization level 3900.0 pg/mm2, Rmax 32.0 pg/mm2, ka 340293.713 M-1s-1, kd 0.278 1/s",6.09
same,pKD,"Immobilization level 4900.0 pg/mm2, Rmax 50.0 pg/mm2, ka 211944.111 M-1s-1, kd 0.288 1/s",5.87
same,pKD,"Immobilization level 5500.0 pg/mm2, Rmax 52.0 pg/mm2, ka 230237.04 M-1s-1, kd 0.293 1/s",5.9
same,pKD,"Immobilization level 10000.0 pg/mm2, Rmax 43.0 pg/mm2, ka 451655.452 M-1s-1, kd 0.518 1/s",5.94
same,pKD,"Immobilization level 12000.0 pg/mm2, Rmax 66.0 pg/mm2, ka 170946.752 M-1s-1, kd 0.316 1/s",5.73
same,pKD,"Immobilization level 13000.0 pg/mm2, Rmax 60.0 pg/mm2, ka 295502.849 M-1s-1, kd 0.406 1/s",5.86
N#C[C@H](Nc1ccc2c(c1)CNC2)c1cccc2[nH]ncc12,pKD,"Immobilization level 10000.0 pg/mm2, Rmax 24.0 pg/mm2, ka 92252.014 M-1s-1, kd 0.378 1/s",5.39
same,pKD,"Immobilization level 12000.0 pg/mm2, Rmax 16.0 pg/mm2, ka 78971.5 M-1s-1, kd 0.214 1/s",5.57
same,pKD,"Immobilization level 13000.0 pg/mm2, Rmax 22.0 pg/mm2, ka 80847.64 M-1s-1, kd 0.299 1/s",5.43
O=C(Nc1ccc2c(c1)CNCCC2)c1cc(Cl)cc2[nH]ncc12,pKD,"Immobilization level 3900.0 pg/mm2, Rmax 31.0 pg/mm2, ka 773276.281 M-1s-1, kd 0.645 1/s",6.08
same,pKD,"Immobilization level 4900.0 pg/mm2, Rmax 48.0 pg/mm2, ka 455527.731 M-1s-1, kd 0.593 1/s",5.89
same,pKD,"Immobilization level 5500.0 pg/mm2, Rmax 50.0 pg/mm2, ka 530646.741 M-1s-1, kd 0.578 1/s",5.96
same,pKD,"Immobilization level 10000.0 pg/mm2, Rmax 36.0 pg/mm2, ka 650451.64 M-1s-1, kd 0.663 1/s",5.99
same,pKD,"Immobilization level 12000.0 pg/mm2, Rmax 60.0 pg/mm2, ka 669381.958 M-1s-1, kd 0.419 1/s",6.2
same,pKD,"Immobilization level 13000.0 pg/mm2, Rmax 48.0 pg/mm2, ka 553000.714 M-1s-1, kd 0.56 1/s",5.99
O=C(Nc1ccc(C2CCNCC2)cc1)c1cc(Cl)cc2[nH]ncc12,pKD,"Immobilization level 10000.0 pg/mm2, Rmax 4.0 pg/mm2, ka 163257.858 M-1s-1, kd 0.446 1/s",5.56
same,pKD,"Immobilization level 12000.0 pg/mm2, ka 318291.503 M-1s-1, kd 0.429 1/s",5.87
same,pKD,"Immobilization level 13000.0 pg/mm2, ka 203161.324 M-1s-1, kd 0.494 1/s",5.61
O=C(Nc1ccc2c(c1)CNC2)c1cc(Br)cc2[nH]ncc12,pKD,"Immobilization level 3900.0 pg/mm2, Rmax 38.0 pg/mm2, ka 289981.015 M-1s-1, kd 0.089 1/s",6.51
same,pKD,"Immobilization level 4900.0 pg/mm2, Rmax 58.0 pg/mm2, ka 168121.167 M-1s-1, kd 0.102 1/s",6.21
same,pKD,"Immobilization level 5500.0 pg/mm2, Rmax 62.0 pg/mm2, ka 169991.939 M-1s-1, kd 0.118 1/s",6.16
same,pKD,"Immobilization level 10000.0 pg/mm2, Rmax 73.0 pg/mm2, ka 76775.421 M-1s-1, kd 0.125 1/s",5.79
same,pKD,"Immobilization level 12000.0 pg/mm2, Rmax 147.0 pg/mm2, ka 18302.495 M-1s-1, kd 0.037 1/s",5.69
same,pKD,"Immobilization level 13000.0 pg/mm2, Rmax 120.0 pg/mm2, ka 46201.966 M-1s-1, kd 0.079 1/s",5.76
C[C@@H](N)c1ccc(NC(=O)c2cc(Cl)cc3[nH]ncc23)cc1,pKD,"Immobilization level 3900.0 pg/mm2, Rmax 41.0 pg/mm2, ka 249513.67 M-1s-1, kd 1.946 1/s",5.11
same,pKD,"Immobilization level 4900.0 pg/mm2, Rmax 50.0 pg/mm2, ka 225007.554 M-1s-1, kd 1.686 1/s",5.12
same,pKD,"Immobilization level 5500.0 pg/mm2, Rmax 61.0 pg/mm2, ka 227099.936 M-1s-1, kd 1.979 1/s",5.06
same,pKD,"Immobilization level 10000.0 pg/mm2, Rmax 53.0 pg/mm2, ka 348896.97 M-1s-1, kd 2.109 1/s",5.22
same,pKD,"Immobilization level 12000.0 pg/mm2, Rmax 62.0 pg/mm2, ka 212895.642 M-1s-1, kd 1.524 1/s",5.14
same,pKD,"Immobilization level 13000.0 pg/mm2, Rmax 66.0 pg/mm2, ka 290082.005 M-1s-1, kd 1.572 1/s",5.27
